According to PubChem BioAssay (Tox21):
Records with an inconclusive call do not appear. A number with no mark means an inactive call. Active and inactive are the calls of the source. The call rests on the fitted dose curve; in most records, active means well fitted activation curve with a large enough effect in the signal ratio in the repeat runs (not every such curve was filed as active); inconclusive means weak or mixed curves, or effect the other way; inactive means no such curve, though single readings can be large or run the other way; the % refers to the signal ratio.

biological target: Peroxisome proliferator-activated receptor gamma (Homo sapiens) (UniProt P37231); experiment: qHTS assay to identify small molecule agonists of the peroxisome proliferator-activated receptor gamma (PPARg) signaling pathway (AID 743094); conditions: HEK293H PPARg-UAS-bla, beta-lactamase FRET ratio, 17 h; series mostly up to 57 µM; activation: at the top concentration
Sequence (P37231 whole entry, looked up): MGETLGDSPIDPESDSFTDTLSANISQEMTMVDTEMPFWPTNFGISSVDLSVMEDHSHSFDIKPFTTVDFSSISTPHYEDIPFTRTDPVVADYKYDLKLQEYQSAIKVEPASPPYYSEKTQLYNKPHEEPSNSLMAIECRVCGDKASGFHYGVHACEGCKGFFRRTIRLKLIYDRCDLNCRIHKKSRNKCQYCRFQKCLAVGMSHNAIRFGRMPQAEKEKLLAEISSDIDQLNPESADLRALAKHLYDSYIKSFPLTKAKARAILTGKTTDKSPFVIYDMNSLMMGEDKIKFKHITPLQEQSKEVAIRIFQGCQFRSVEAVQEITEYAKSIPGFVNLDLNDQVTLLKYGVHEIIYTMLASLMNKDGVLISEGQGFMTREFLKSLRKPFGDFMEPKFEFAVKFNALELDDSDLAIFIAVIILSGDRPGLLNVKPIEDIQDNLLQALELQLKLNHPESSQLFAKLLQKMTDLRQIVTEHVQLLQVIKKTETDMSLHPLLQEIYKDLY
Description: U.S. Tox21 Program National Center for Advancing Translational Sciences [NCATS] NIH Chemical Genomics Center [NCGC] U.S. Environmental Protection Agency [EPA] National Institutes of Environmental Health Sciences [NIEHS] National Toxicology Program [NTP] U.S. Food and Drug Administration [FDA] Tox21 Assay Overview: The peroxisome proliferator-activated receptors (PPARs) are lipid-activated transcription factors of the nuclear receptor superfamily with three distinct subtypes namely PPAR alpha, PPAR delta (also called PPAR beta) and PPAR gamma (PPARg). All these subtypes heterodimerize with Retinoid X receptor (RXR) and these heterodimers regulate transcription of various genes. PPAR-gamma receptor (glitazone receptor) is involved in the regulation of glucose and lipid metabolism. To identify the compounds that activate PPAR-gamma signaling, GeneBLAzer PPAR gamma UAS-bla HEK293H cell line (Invitrogen, Carlsbad, CA, USA) containing a beta-lactamase reporter gene under control of the control of an upstream activator sequence (UAS) stably integrated into HEK293H cells was used to screen Tox21 compound library.
Tox21 Assay Protocol Summary: PPARg-bla cells were dispensed at 3000 cells/6uL/well in 1536-well black wall/clear bottom plates using a Multidrop Combi (Thermo Fisher Scientific, Waltham, MA) dispenser. After the assay plates were incubated at 37C and 5% CO2 for 5 h, 23 nL of compounds dissolved in DMSO, positive controls or DMSO only was transferred to the assay plate by a Pintool station (Kalypsys, San Diego, CA). The assay plates were incubated at 37C for 17 h. After 1 uL of LiveBLAzerTM B/G FRET substrate was added using a Bioraptr Flying Reagent Dispenser (FRD) workstation (Beckman Coulter, Indianapolis, IN, USA), the plates were incubated at room temperature for 1 h, and fluorescence intensity was measured by an Envision plate reader (PerkinElmer, Shelton, CT).
On the % scale 0 is the no-effect control and ±100 the full control effect; potency means the concentration at half of the fitted maximal effect.

| SMILES | activation | Potency |
| --- | --- | --- |
| O=C1CCO1 | -1.4% |  |
| CCCCCCCCCC(=O)O[C@H]1CC[C@H]2[C@@H]3CCC4=CC(=O)CC[C@]4(C)[C@H]3CC[C@]12C | -1.08% |  |
| CC(=O)OC1CN2CCC1CC2 (stereo not given) | -1.59% |  |
| C[C@@H](Cc1ccccc1)N(C)C | 2.08% |  |
| CN1C(=O)CC(=O)N(c2ccccc2)c2cc(Cl)ccc21 | 4.31% |  |
| CC(Cc1ccccc1)NC=O (stereo not given) | -2.06% |  |
| C=CCN(C1=NCCN1)c1c(Cl)cccc1Cl | -3.69% |  |
| NCC[C@H](O)C(=O)N[C@@H]1C[C@H](N)[C@@H](O[C@H]2O[C@H](CN)[C@@H](O)[C@H](O)[C@H]2N)[C@H](O[C@@H]2O[C@H](CO)[C@@H](O)[C@H]2O)[C@H]1O | -0.433% [at 26.2 µM] |  |
| CN1CC[C@@]23CCCC[C@@H]2[C@@H]1Cc1ccc(O)cc13 | -6.33% |  |
| C[C@H]1CC[C@]2(NC1)O[C@H]1C[C@H]3[C@@H]4CC[C@H]5C[C@@H](O)CC[C@]5(C)[C@H]4CC[C@]3(C)[C@H]1[C@@H]2C | 0.852% |  |
| CN1CSC(=S)N(C)C1 | -0.313% |  |
| CCCC(C)(COC(N)=O)COC(=O)NC1CC1 (stereo not given) | -4.82% |  |
| O[C@H]1[C@H]2[C@H](O)CCCN2C[C@H]1O | 0.169% |  |
| C=CCC1(C(C)CCC)C(=O)N=C(S)NC1=O (stereo not given) | -4.99% |  |
| CN=C1CN(O)C(c2ccccc2)=c2cc(Cl)ccc2=N1 |  | inactive |
| O=C1OC2(c3cc(Br)c(O)cc3Oc3c2cc(Br)c(O)[c]3[Hg])c2ccccc21 (stereo not given) | -1.16% [at 26.2 µM] |  |
| O=C1CN=C(c2ccccc2)c2cc(Cl)ccc2N1 | -3.65% |  |
| CC(N)Cc1ccc2c(c1)OCO2 (stereo not given) | 0.397% |  |
| C[N+]1([O-])[C@@H]2CC[C@H]1CC(OC(=O)C(CO)c1ccccc1)C2 (stereo not given in full) |  | inactive |
| c1ccc(C2(c3ccccc3)CC2C2=NCCN2)cc1 (stereo not given) | 0.478% |  |

| SMILES | activation | Potency |
| --- | --- | --- |
| CC(=O)Oc1ccc2c3c1O[C@H]1[C@@H](OC(C)=O)C=C[C@H]4[C@@H](C2)N(C)CC[C@@]341 |  | inactive |
| COc1ccc(OC)c([C@@H](O)[C@H](C)N)c1 | 2.74% |  |
| CCNCC(O)c1cccc(O)c1 (stereo not given) | 5.87% [at 26.2 µM] |  |
| Clc1ccccc1-c1ccccc1Cl | -8.21% [at 78.9 µM] |  |
| CN[C@]1(c2ccccc2Cl)CCCCC1=O | -12.9% |  |
| CC(C)C[C@H](CN)CC(=O)O | 2.82% |  |
| CC(C)NC(C)Cc1ccc(I)cc1 (stereo not given) | -8.37% |  |
| CCC1(c2cnc[nH]2)Cc2ccccc2C1 |  | inactive |
| CCCN1CCC[C@H](c2cccc(O)c2)C1 | 5.91% |  |
| NC(=O)CN1CC(O)CC1=O (stereo not given) | 3.31% |  |
| [H+].[H+].[Hg+2].[O-]B([O-])[O-].[c-]1ccccc1 |  | 19 µM (active) |
| CCC1(C)CC(=O)NC(=O)C1 | -0.412% [at 26.2 µM] |  |
| CCC(=O)O[C@]1(c2ccccc2)CCN(C)C[C@H]1C | 0.603% |  |
| NC1=NC(=O)N2CC12 (stereo not given) | 2.42% |  |
| O=C(O)CCCO | 0.0984% [at 78.9 µM] |  |
| CN[C@H]1C[C@@H](N)[C@H](O)[C@@H](O[C@@H]2O[C@H](CO)[C@H](O)[C@@H]3OC4(O[C@H]23)O[C@H](C(N)CO)[C@H](O)[C@H](O)[C@H]4O)[C@@H]1O (stereo not given in full) |  | inactive |
| CNC1(c2ccccc2Cl)CCCCC1=O (stereo not given) |  | inactive |
| CC(=O)[C@H]1CC[C@H]2[C@@H]3CC[C@@H]4C[C@H](O)CC[C@]4(C)[C@H]3CC[C@]12C | 2.28% |  |
| COc1ccc(OC)c(C[C@H](C)N)c1 | -0.0497% [at 78.9 µM] |  |
| OCC(c1ccc(Cl)cc1)c1ccc(Cl)cc1 | -10.6% |  |
